Results as given in the supplement of paper PMC3545927.
The list shows a part of the results. How many sequences the whole screen found active is unknown.

Target: furin, P09958
Assay: furin cleavage Z-score vs untreated control; higher = more cleavage, active = 3.5 or more, inactive = 1 or less, 8 variable residues between constant flanks
Outline: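 Cleavage by purified furin was measured on 8-mer peptides fused to a cDNA oligonucleotide and held on magnetic beads by their N-terminus. Reactions (0.01 ml, 1:10 enzyme:substrate) ran 7.5, 15 or 30 min in 50 mM HEPES pH 7.5 with CaCl2 and NaCl. Released DNA was adapter-tagged by PCR and sequenced, with read counts giving abundance. Log counts versus furin-free reactions were lowess-adjusted and scaled by median absolute deviation to give the cleavage Z-score.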

furin, P09958, sequence (P09958 whole entry): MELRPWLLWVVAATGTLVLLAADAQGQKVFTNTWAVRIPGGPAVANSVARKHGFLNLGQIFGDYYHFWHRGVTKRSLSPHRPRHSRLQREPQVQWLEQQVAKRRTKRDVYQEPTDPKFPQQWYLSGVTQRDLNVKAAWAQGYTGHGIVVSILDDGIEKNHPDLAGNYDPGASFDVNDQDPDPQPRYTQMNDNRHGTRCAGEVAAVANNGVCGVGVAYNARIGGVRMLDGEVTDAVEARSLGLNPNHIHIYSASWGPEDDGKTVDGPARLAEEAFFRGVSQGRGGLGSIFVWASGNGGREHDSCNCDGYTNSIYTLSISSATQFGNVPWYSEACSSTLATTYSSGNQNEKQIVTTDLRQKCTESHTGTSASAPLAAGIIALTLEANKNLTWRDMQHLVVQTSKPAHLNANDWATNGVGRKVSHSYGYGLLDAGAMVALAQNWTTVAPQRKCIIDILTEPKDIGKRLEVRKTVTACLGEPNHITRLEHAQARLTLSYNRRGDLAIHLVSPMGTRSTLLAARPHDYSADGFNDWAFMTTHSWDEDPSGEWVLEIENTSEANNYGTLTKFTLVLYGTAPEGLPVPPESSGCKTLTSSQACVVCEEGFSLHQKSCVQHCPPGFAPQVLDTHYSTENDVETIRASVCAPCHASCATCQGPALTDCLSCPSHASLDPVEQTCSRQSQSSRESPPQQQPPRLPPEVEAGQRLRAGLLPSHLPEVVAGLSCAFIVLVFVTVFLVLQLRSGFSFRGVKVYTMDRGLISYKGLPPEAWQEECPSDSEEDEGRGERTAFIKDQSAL

Sequence	furin cleavage Z-score (7.5 min)	furin cleavage Z-score (15 min)	furin cleavage Z-score (30 min)
CAPKPCGIVPAGNASASA [HC406]	0.0213 (inactive)	0.68 (inactive)	1.33
CAESKRLVDTAGNASASA [FS-1880]	-0.698 (inactive)	0.318 (inactive)	0.434 (inactive)
CAEVVTSTTVAGNASASA [HC2238]	-0.88 (inactive)	-1.41 (inactive)	0.307 (inactive)
CALRNRLFRGAGNASASA [FS-359]	0.887 (inactive)	1.52	-0.676 (inactive)
CAGFDRKKRGAGNASASA [FS-238]	9.36 (active)	9.95 (active)	8.88 (active)
CALRTREKRGAGNASASA [FS-549]	7.16 (active)	7.31 (active)	5.83 (active)
CAKVKRSQGDAGNASASA [FS-1985]	3.98 (active)	3.48	3.75 (active)
CALHKRQVGDAGNASASA [FS-1675]	-0.324 (inactive)	-0.439 (inactive)	0.074 (inactive)
CAQRNLKKRGAGNASASA [FS-914]	10.1 (active)	13.1 (active)	11.1 (active)
CARQPRSNGDAGNASASA [FS-2292]	0.463 (inactive)	-0.49 (inactive)	1.56
CATTPHSGSWAGNASASA [HC49]	-0.934 (inactive)	-0.777 (inactive)	-0.65 (inactive)
CAEDRDRSELAGNASASA [HC488]	0.995 (inactive)	1.63	0.694 (inactive)
CARTPCSAHLAGNASASA [HC2473]	0.852 (inactive)	-0.775 (inactive)	2.15
CAITPCSAHLAGNASASA [HC2464]	-1.38 (inactive)	0.00684 (inactive)	-0.357 (inactive)
CATCPCSGSWAGNASASA [HC1860]	-0.794 (inactive)	-0.696 (inactive)	-0.69 (inactive)
CAMTPCSGSWAGNASASA [HC1826]	-0.934 (inactive)	-2.45 (inactive)	-0.784 (inactive)
CATFAVEKRGAGNASASA [FS-1289]	1.19	0.186 (inactive)	0.573 (inactive)
CAARGRYSRGAGNASASA [FS-1622]	1.05	0.971 (inactive)	1.84
CAAPHREKRGAGNASASA [FS-398]	10.8 (active)	11.4 (active)	9.9 (active)
CAEVVWSTWVAGNASASA [HC127]	0.227 (inactive)	0.0628 (inactive)	-0.337 (inactive)
CARYRRLTGDAGNASASA [FS-1843]	-1.17 (inactive)	-0.169 (inactive)	1.01
CARMCRVAGWAGNASASA [FS-2046]	0.157 (inactive)	-0.469 (inactive)	0.75 (inactive)
CARYRRTVGIAGNASASA [FS-2851]	2.96	3.86 (active)	6.08 (active)

Sequence	furin cleavage Z-score (7.5 min)	furin cleavage Z-score (15 min)	furin cleavage Z-score (30 min)
CARYRRCVGWAGNASASA [FS-2389]	3.27	2.12	5.02 (active)
CARYCRGVSAAGNASASA [FS-1941]	-0.864 (inactive)	-0.376 (inactive)	-0.444 (inactive)
CAKQRRIVGIAGNASASA [FS-2869]	0.0283 (inactive)	-0.751 (inactive)	0.888 (inactive)
CAQCTTPCSGAGNASASA [HC1962]	-0.946 (inactive)	0.921 (inactive)	-0.234 (inactive)
CAYCTTPCSGAGNASASA [HC1949]	-0.657 (inactive)	-1.14 (inactive)	-0.156 (inactive)
CASEECSQHLAGNASASA [HC1677]	1.1	1.14	0.289 (inactive)
CAPSFRDRRAAGNASASA [FS-1244]	9.04 (active)	11.1 (active)	9 (active)
CAVPSRQSRAAGNASASA [FS-207]	7.32 (active)	8.36 (active)	8.3 (active)
CAGPLWILQAAGNASASA [HC609]	1.21	-0.216 (inactive)	0.172 (inactive)
CAVRSRMRRAAGNASASA [FS-1500]	11 (active)	10.2 (active)	8.12 (active)
CALPSRQKKAAGNASASA [FS-1365]	0.168 (inactive)	0.828 (inactive)	1.92
CACSFTTLPAAGNASASA [HC499]	-0.00686 (inactive)	0.0583 (inactive)	0.931 (inactive)
CAVRSRHLRAAGNASASA [FS-632]	9.71 (active)	9.82 (active)	8.62 (active)
CAMEEISQHLAGNASASA [HC5]	1.45	0.702 (inactive)	-0.262 (inactive)
CAHLHAPTGSAGNASASA [HC774]	-0.0824 (inactive)	0.739 (inactive)	0.623 (inactive)
CAPQDVKFPGAGNASASA [HC170]	0.0199 (inactive)	-1.23 (inactive)	0.673 (inactive)
CAVEGEVQIVAGNASASA [HC688]	-0.863 (inactive)	-0.579 (inactive)	-0.88 (inactive)
CAERLRQKRIAGNASASA [FS-1194]	4.13 (active)	5.45 (active)	4.4 (active)
CARSLRSWLIAGNASASA [FS-1974]	0.545 (inactive)	0.463 (inactive)	0.528 (inactive)
CASITRMKRIAGNASASA [FS-719]	6.03 (active)	8.1 (active)	7.63 (active)
CASIARQKRIAGNASASA [FS-562]	4.19 (active)	2.74	5.27 (active)
CAMSTRKARIAGNASASA [FS-277]	1.25	1.83	-0.362 (inactive)
CALHRRQKRIAGNASASA [FS-821]	9.03 (active)	10.1 (active)	10.5 (active)
